Eight compounds from ChEMBL document CHEMBL3988442, “University of Dundee, Small-Polar-MMV Screening Library” (2021) can be followed below.

For some of these results: Results with a measured potency or affinity are listed apart.

Holding throughout (design): scale not given: direction of the effect not stated beside the values
In test [1] the target is Protein translocase subunit SecA (Escherichia coli (strain K12)) (UniProt P10408). Kind of test: Assay to Identify E. coli SecA ATPase Inhibitors. The format is functional. The conditions noted are these: 30 µM.
Test [2] has as its target T1, Ubiquitin-activating enzyme e1, putative (Leishmania donovani (strain BPK282A1)) (UniProt E9BSI1).
T1 sequence (whole entry): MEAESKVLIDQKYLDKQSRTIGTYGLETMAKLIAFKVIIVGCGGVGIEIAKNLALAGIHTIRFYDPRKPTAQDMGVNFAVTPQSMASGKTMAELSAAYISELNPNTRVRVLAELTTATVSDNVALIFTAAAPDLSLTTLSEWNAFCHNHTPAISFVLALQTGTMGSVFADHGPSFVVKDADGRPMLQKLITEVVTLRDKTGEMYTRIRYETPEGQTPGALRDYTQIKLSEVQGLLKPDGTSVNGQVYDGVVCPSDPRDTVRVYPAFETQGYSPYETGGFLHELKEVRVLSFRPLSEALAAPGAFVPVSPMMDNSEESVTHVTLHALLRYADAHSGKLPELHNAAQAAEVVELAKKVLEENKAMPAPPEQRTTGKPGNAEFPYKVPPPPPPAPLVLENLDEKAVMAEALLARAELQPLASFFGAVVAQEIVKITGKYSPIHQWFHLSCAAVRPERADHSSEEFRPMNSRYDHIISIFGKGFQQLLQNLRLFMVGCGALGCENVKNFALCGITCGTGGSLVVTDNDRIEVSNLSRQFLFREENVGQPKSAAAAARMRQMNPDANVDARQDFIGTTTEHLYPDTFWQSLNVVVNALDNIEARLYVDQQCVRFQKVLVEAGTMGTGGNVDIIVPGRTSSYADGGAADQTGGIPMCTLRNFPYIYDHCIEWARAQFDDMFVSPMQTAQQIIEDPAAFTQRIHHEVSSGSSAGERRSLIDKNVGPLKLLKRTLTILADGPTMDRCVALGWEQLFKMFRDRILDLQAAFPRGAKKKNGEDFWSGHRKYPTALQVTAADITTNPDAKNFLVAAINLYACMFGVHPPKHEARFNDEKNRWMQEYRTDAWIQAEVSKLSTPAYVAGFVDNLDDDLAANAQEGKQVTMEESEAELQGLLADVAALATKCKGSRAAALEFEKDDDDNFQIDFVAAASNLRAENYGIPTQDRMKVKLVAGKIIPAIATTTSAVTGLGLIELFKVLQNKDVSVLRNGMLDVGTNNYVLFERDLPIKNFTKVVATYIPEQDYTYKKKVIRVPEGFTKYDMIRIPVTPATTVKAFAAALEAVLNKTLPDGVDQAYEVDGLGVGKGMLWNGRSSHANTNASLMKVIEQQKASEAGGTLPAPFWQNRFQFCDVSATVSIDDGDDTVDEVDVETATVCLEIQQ
Nature of the test: Leishmania donovani Ubiquitin Activating Enzyme (LdE1). The format is functional. Particulars: 30 µM.

Test [3] addresses AMP-activated protein kinase, AMPK (Homo sapiens) (UniProt P54646+O43741+P54619+Q9UGJ0+Q9Y478+Q13131+Q9UGI9). Kind of test: AMP-dependent Kinase enzyme assay. An in vitro enzyme assay that detects ADP turnover that is directly proportional to AMPK activity. This uses naive AMPK that is activated during the assay with MK-8722. It counts as functional. Particulars: 30 µM.
Test [4] concerns the target Sialic acid-binding Ig-like lectin 9 (Homo sapiens) (UniProt Q9Y336). Nature of the test: Hs-Siglec9 ALPHAscreen SOP 20170721. Particulars: 10 µM.
For another test, the system named is Trypanosoma cruzi. Kind of test: Trypanosoma cruzi phosphomannomutase and mannose-1-phosphate guanylyltransferase assay. The format is functional. The conditions noted are these: 10 µM.
In test [5] the target is T2, Arginase-2, mitochondrial (Homo sapiens) (UniProt P78540).
T2 sequence (whole entry): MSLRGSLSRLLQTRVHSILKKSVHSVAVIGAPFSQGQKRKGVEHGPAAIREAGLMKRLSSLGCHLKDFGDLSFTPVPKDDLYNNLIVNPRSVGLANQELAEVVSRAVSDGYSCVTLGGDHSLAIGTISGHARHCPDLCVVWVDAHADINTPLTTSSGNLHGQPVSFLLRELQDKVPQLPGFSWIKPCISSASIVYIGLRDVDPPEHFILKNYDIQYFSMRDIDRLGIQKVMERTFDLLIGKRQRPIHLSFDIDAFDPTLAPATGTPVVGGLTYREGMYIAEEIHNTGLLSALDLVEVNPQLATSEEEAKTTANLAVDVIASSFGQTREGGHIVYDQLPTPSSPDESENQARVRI
Kind of test: in vitro enzyme assay to detect the production of urea directly proportional to the activity of Arginase II. Further: in the data most compounds retested in dose-response had high values. The format is functional. The conditions noted are these: 33.3 µM.

Test [6] concerns the target T3, Proteasome subunit beta (Trypanosoma cruzi) (UniProt O96673).
T3 sequence (whole entry): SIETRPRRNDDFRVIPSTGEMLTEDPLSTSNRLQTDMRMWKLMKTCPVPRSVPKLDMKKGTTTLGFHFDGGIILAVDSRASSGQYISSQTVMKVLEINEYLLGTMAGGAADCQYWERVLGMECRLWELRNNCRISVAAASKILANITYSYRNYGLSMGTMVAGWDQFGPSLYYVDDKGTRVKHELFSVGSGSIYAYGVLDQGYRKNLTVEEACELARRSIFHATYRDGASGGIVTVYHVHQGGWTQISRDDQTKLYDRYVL
Nature of the test: Trypanosoma cruzi proteasome chymotrypsin-like activity (TcProtChymo) assay. Further: in the data most compounds retested in dose-response had high values. It counts as functional. The conditions noted are these: 9.37 µM.

The species named for the next test is Homo sapiens. Kind of test: To identify inhibition of the IFN signalling (Jak-Stat) pathway via expression of an eGFP reporter gene under the control of an IFN-stimulated response element (ISRE) containing MxA promoter. The conditions noted are these: 30 µM. It counts as functional. For orientation: A reporter such as luciferase makes a cellular process visible.

The target of test [7] is T4, Tyrosyl-tRNA synthetase, putative (Trypanosoma cruzi (strain CL Brener)) (UniProt Q4DSP6).
T4 sequence (whole entry): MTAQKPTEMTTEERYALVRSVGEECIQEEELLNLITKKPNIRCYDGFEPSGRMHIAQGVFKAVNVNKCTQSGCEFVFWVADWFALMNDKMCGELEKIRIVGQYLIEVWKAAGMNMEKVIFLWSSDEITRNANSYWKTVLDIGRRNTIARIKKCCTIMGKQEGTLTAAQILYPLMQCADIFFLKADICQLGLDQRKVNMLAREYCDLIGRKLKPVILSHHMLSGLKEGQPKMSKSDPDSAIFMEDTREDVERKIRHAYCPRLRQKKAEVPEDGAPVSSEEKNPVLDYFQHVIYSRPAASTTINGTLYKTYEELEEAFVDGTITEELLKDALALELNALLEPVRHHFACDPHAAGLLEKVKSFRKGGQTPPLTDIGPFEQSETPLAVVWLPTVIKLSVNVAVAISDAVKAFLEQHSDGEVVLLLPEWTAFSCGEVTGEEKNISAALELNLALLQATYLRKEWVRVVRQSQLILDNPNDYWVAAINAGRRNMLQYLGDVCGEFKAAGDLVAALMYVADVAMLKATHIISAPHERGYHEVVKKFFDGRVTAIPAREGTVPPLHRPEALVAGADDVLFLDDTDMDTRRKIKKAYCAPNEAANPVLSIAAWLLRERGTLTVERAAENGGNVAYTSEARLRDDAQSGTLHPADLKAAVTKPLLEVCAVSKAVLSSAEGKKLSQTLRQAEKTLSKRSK
Kind of test: Trypanosoma cruzi tyrosyl tRNA synthetase (TcYRS) _High Tyrosine SOP. Further: in the data most compounds retested in dose-response had high values. The format is functional. Particulars: 30 µM.

In test [8] the target is T4, Tyrosyl-tRNA synthetase, putative (Trypanosoma cruzi (strain CL Brener)). Nature of the test: Trypanosoma cruzi tyrosyl tRNA synthetase (TcYRS) SOP. It counts as functional. The conditions noted are these: 30 µM.
Test [9] has as its target Chromo domain-containing protein 1 (Saccharomyces cerevisiae (strain ATCC 204508 / S288c) (Baker's yeast)) (UniProt P32657). Kind of test: ScCHD-1 Enzyme Inhibition Assay. Further: in the data most compounds retested in dose-response had high values. Particulars: 30 µM. The format is functional.

Chromo domain-containing protein 1 (Saccharomyces cerevisiae (strain ATCC 204508 / S288c) (Baker's yeast)), sequence (P32657 whole entry, the tested form may be a part): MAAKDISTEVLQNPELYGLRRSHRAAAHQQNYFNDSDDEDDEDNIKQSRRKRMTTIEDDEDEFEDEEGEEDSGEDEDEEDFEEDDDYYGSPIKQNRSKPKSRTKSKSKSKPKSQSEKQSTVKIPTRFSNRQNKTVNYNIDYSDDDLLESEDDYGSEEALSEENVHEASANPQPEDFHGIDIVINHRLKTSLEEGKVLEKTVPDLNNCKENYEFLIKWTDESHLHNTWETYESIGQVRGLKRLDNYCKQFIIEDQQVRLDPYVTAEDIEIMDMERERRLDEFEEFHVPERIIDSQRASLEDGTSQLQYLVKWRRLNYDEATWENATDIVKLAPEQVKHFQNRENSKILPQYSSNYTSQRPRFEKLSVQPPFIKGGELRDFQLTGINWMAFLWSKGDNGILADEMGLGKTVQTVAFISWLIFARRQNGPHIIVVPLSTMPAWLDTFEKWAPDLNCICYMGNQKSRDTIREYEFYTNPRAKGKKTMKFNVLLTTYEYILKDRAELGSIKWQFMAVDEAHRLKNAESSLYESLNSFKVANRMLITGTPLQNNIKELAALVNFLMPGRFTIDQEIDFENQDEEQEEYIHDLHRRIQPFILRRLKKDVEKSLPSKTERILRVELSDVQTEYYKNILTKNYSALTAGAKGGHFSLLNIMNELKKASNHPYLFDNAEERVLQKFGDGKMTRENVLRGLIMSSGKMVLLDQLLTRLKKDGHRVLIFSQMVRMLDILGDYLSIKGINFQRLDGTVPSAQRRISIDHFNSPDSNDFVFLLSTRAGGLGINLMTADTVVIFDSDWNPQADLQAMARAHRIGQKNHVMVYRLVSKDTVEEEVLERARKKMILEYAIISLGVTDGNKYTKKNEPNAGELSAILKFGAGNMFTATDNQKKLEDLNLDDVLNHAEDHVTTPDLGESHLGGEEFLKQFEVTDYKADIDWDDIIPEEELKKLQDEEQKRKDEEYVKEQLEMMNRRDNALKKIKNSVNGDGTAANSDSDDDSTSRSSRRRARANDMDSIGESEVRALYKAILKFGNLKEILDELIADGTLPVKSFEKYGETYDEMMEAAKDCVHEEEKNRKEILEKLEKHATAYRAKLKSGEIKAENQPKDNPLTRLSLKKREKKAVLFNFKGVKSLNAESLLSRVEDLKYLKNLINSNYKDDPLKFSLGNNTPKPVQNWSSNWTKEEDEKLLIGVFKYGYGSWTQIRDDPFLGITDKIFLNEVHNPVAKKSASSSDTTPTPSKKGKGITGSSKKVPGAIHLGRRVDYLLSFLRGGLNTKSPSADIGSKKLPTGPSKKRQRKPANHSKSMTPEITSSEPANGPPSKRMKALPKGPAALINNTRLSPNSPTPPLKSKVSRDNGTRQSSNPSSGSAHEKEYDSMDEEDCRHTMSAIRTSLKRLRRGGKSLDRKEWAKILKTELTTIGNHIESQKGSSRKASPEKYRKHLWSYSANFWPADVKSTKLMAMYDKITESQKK
Protein translocase subunit SecA (Escherichia coli (strain K12)), sequence (P10408 whole entry): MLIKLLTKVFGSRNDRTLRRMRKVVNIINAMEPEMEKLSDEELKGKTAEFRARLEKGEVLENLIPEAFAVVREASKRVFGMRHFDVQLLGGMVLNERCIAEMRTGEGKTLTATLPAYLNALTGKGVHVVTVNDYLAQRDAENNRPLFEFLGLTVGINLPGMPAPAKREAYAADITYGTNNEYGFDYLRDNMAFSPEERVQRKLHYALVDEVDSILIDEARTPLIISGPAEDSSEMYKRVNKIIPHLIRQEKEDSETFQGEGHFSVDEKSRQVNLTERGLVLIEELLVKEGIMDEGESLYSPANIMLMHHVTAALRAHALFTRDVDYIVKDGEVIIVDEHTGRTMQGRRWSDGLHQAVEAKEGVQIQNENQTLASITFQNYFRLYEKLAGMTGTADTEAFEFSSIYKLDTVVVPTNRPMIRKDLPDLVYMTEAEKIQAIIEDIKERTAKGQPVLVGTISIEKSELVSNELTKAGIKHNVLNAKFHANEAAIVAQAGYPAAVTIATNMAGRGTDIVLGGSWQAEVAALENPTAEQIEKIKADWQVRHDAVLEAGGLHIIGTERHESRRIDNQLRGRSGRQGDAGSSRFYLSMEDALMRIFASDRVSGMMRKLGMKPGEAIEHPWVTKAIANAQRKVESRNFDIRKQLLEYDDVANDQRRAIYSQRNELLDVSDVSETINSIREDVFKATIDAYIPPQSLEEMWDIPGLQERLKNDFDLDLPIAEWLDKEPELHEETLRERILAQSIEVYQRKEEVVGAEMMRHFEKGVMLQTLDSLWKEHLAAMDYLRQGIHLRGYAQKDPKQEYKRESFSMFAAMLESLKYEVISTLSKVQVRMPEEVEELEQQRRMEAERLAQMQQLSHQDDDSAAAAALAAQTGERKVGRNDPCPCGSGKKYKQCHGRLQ
Sialic acid-binding Ig-like lectin 9 (Homo sapiens), sequence (Q9Y336 whole entry): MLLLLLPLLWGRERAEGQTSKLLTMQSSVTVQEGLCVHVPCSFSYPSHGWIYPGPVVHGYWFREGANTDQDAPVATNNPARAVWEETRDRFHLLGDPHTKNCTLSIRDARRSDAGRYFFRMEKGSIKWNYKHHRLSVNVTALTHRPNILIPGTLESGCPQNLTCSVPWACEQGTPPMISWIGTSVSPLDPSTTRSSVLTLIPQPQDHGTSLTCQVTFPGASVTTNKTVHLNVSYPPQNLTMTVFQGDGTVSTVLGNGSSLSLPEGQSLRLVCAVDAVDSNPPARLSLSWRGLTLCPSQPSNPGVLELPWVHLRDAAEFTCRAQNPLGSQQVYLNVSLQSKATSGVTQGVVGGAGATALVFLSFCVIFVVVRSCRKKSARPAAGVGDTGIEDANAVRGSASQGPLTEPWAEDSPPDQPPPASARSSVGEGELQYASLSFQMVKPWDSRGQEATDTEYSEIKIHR

As to `Cc1cc(-c2nnn(CCNS(C)(=O)=O)n2)ccc1F`, the Percent Effect in [1] was -6.86%; in [2], 5.48%; in test [3], 0.593%; in test [4], 2.92%; with Trypanosoma cruzi, 3.17%; in test [5] it was 0.399%. The Percent Effect in [6] was 4.71%; in the test filed under Homo sapiens it was 17.4%; in [7], 9.38%; in [8] it was 18.5%; in test [9], -2.42%.
For `CC1CCN(S(=O)(=O)NCc2ccccc2Cn2cncn2)CC1`, the Percent Effect in test [1] was -3.83%; in [2], 13.9%; in test [3], 6.66%; in test [4] it was 0.681%; in the test on Trypanosoma cruzi it was -1.54%; in test [5], 3.23%. In addition, the Percent Effect in test [6] was 13.4%; in the test filed under Homo sapiens, 10.6%; in test [7] it was 3.12%; in test [8], 20.2%; in [9], -23.4%.
For `CCn1nc(C)c2nnn(CC(=O)Nc3cccc(Cl)c3)c(=O)c21`, the Percent Effect was -4.67% in [1]; -6.67% in test [2]; 1.25% in test [3]; 3.3% in [4]; 4.13% in the test with Trypanosoma cruzi; -5.11% in [5]. The Percent Effect in test [6] is 12.9%; in the test listed under Homo sapiens it was -22.7%; in test [7] it was 6.35%; in test [8], 7.69%; in test [9], -7%.
As to `CN(Cc1ccsc1)C(=O)CN1CCCC1Cn1cccn1` (stereo not drawn), the Percent Effect is -3.48% in [1]; -18.2% in [2]; 2.08% in [3]; -4.38% in test [4]; 5% in the test with Trypanosoma cruzi; -1.05% in [5]. Moreover, the Percent Effect is 3.8% in test [6]; -6.97% in the test filed under Homo sapiens; 11.4% in test [7]; 7.06% in [8]; 4.97% in test [9].
Turning to `CC(C)NC(=O)c1ccc2c(c1)nc1n2CCN(c2ccccc2)C1`, the Percent Effect was -1.74% in test [1]; -17.3% in test [2]; 16.6% in [3]; 5.54% in test [4]; -1.97% in the test with Trypanosoma cruzi; -9.68% in test [5]. Besides, the Percent Effect in [6] is 15.3%; in the test listed under Homo sapiens, -10.5%; in [7], 26.5%; in test [8], 33.3%; in test [9] it was -10.5%.
On to `CC(C)COC(C)C(=O)NCc1cc(F)cc(F)c1` (stereo not drawn), for which the Percent Effect in test [1] is -1.7%; in [2] it was 2.6%; in [3] it was 8.53%; in test [4], 10.1%; in the test on Trypanosoma cruzi it was 1.47%; in [5], 2.32%. Also, the Percent Effect is -0.728% in test [6]; 21.9% in the test listed under Homo sapiens; 2.86% in test [7]; 2.35% in test [8]; -5.87% in test [9].
On to `CS(=O)(=O)N1CCOC2(CCCN(c3cnccn3)C2)C1` (stereo not drawn), for which the Percent Effect is -3.81% in test [1]; 0% in test [2]; -1.28% in [3]; -4.89% in test [4]; -2.83% in the test with Trypanosoma cruzi; 1.74% in [5]. The Percent Effect in test [6] is 6.09%; in the test filed under Homo sapiens, 1.81%; in [7] it was 1.07%; in test [8], 1.24%; in test [9], 0.866%.
Regarding `CN1CCN(Cc2cn3c(n2)CN(Cc2cccnc2)CC3)CC1`, the Percent Effect in test [1] is 5.16%; in [2], 16.2%; in test [3], 12.3%; in [4], -13.1%; in the test on Trypanosoma cruzi, -7.14%; in test [5], 2.23%. For the same compound, the Percent Effect in test [6] was 5.72%; in the test filed under Homo sapiens, 16.3%; in [7], 1.08%; in test [8] it was 10.3%; in test [9], -4.09%.
